ClpP mod: qHTS Assay for Activators of ClpP; ATP-dependent Clp protease proteolytic subunit (Bacillus subtilis (strain 168)), P80244; hit rate 1.9% among 340,000; purified B. subtilis ClpP, FRET peptide cleavage, 20 min; AID 651965, 2013; Potency, µM (series often up to 57.5 µM), without a hit: at the top dose activity change, negative = active; active = well fitted falling curve with a large enough effect; inconclusive = small, poorly fitted or top-dose-only effect; inactive = no such curve, though single readings can be large or run the other way; note: the source files actives as falling curves though it sought activators and does not explain the sign; nearly all actives have a fitted effect of over 65% in size
Target sequence (P80244 whole entry, looked up): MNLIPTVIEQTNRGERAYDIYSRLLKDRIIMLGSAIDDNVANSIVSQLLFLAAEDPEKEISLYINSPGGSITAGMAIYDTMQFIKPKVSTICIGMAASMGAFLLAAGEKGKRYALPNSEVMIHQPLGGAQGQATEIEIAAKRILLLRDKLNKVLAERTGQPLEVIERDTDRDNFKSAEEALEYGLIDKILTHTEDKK
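ClpP 10 microg/mL final, pH 8 Tris/KCl buffer with BSA, glycerol, Tween-20; compound pinned in; FRET-FV substrate; RT 20 min; Ex320/Em430; ΔFRET vs ADEP 5.8 microM, DMSO, no enzyme.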
DT40 TDP1 CPT: DT40-hTDP1 cell growth loss with CPT | chicken DT40 Tdp1-/-;hTDP1 cells + 20 nM CPT, ATP luminescence, 48 h | Potency, µM (top dose mostly 46.2 µM), without a hit: top-dose activity change, negative = growth inhibition, actives largely listed as inhibitors | hit rate 12% among 420,000 | AID 686979; note: % is set by controls: 0 for no effect and ±100 for the full control effect; nearly all actives have a fitted effect of over 55% in size
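Chicken DT40 Tdp1-/- cells complemented with human TDP1, 400 cells/well, exposed to compounds plus 20 nM camptothecin for at least 48 h at 37 C; viability read as ATP content by CellTiter-Glo luminescence.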
TDP1 block: TDP1 (human) enzyme inhibition; Q9NUW8; recombinant TDP1, AlphaScreen DNA substrate cleavage; Potency, µM (top dose mostly 130 µM), without a hit: top-dose activity change, negative = inhibition, actives largely listed as inhibitors; hit rate 0.28% among 350,000; note: % is set by controls: 0 for no effect and ±100 for the full control effect; nearly all actives have a fitted effect of over 40% in size
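Compounds were preincubated with Tdp1 (1 nM final) for 15 min at room temperature before substrate (15 nM final) started a 5 min reaction; beads (10 ug/ml final) were then added for 10 min before AlphaScreen detection.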
TDP1 cell noCPT: qHTS for Inhibitors of human tyrosyl-DNA phosphodiesterase 1 (TDP1): qHTS in cells in absence of CPT. Potency, µM (top dose mostly 46.2 µM), without a hit: top-dose activity change, negative = growth inhibition, most hits filed as inhibitors. DT40 Tdp1-/- hTDP1 cells, no CPT, ATP luminescence, 48 h. AID 686978, 2013. hit rate 15% among 420,000; note: % is set by controls: 0 for no effect and ±100 for the full control effect; nearly all actives have a fitted effect of over 55% in size
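Readout: luminescence from CellTiter-Glo after 30 min in the dark at RT. Cells: DT40 Tdp1-/- with stable hTDP1, 400/well. Exposure: compounds alone, ≥48 hr, 37 °C.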
* hit, by the source's call; ? = inconclusive; nt = not tested or not shown; ! = a repeat was not active; [ ] = dose if it differs, or a comment. In the library only some 17% were active in any assay of this set; here they are far more common. Unless noted, calls come from the whole dose curve; as a rule, active = well fitted curve in the direction sought with a large enough effect; inconclusive = small, poorly fitted or top-dose-only effect, or another doubt; inactive = no such curve, though single readings can be large; an effect the other way counts as inactive or inconclusive. Potency is the fitted concentration of half-maximal effect.

SMILES	ClpP mod	DT40 TDP1 CPT	TDP1 block	TDP1 cell noCPT
CCNc1ncc2nc(-c3ccc(OC)cc3)c(=O)n(-c3ccc(OC)cc3)c2n1	nt	?	nt	0.033µM*
CCCCCCn1c(N2CCN(c3ccccc3)CC2)nc2c1c(=O)n(C)c(=O)n2C	0%	?	5%	21µM*
COc1ccc(N2CCN(C(=O)COC(=O)Cc3c(F)cccc3Cl)CC2)cc1	-4%	?	-1%	-10%
Cc1ccsc1C(=O)N1CCC1(C)C(=O)NS(=O)(=O)c1ccccc1 (centres undefined)	1%	-8%	nt	8%
CCOc1ccccc1N1CCN(Cc2cccc(OC)c2O)CC1	0%	?	9%	?
CCOc1ccc(CN(C)C(=O)CNC(=O)c2ccccc2)cc1	nt	-19%	nt	5%
Cc1ccc(Cn2c(C(=O)O)c(CNC3CCCCCC3)c3ccc(C)cc32)cc1	-2%	4%	-5%	-18%
CCOc1[nH]n(-c2ccccc2)c(=O)c1C=Nc1ccccc1	2%	6.5µM*	10%	5.8µM*
O=C(CCn1c(=O)oc2ccc(Cl)cc21)N1CCN(c2ccccc2)CC1	-13%	-27%	nt	-16%
O=C(NCCNC(=O)c1ccc(-c2cccc(Cl)c2)o1)c1cnccn1	3%	?	nt	?
CC1(C)C(C=C(Cl)Cl)C1C(=O)Nc1ccc([N+](=O)[O-])cc1 (centres undefined)	-14%	18µM*	-2%	16µM*
CCSc1nc(-c2ccco2)ccc1C#N	?	23µM*	-8%	?
CCOC(=O)N/N=C/c1ccc(N(CC)CC)cc1O	-17%	8.2µM*	8%	5.8µM*
COc1ccc(C(C(=O)NCc2ccccc2)n2c(=O)c(-c3ccco3)nc3ccccc32)cc1 (centres undefined)	4%	?	nt	?
Cc1ccc(C)c(S(=O)(=O)Nc2ccc(O)c3ccccc23)c1	4%	13µM*	nt	15µM*
CCOc1ccc(NS(=O)(=O)c2ccc(C(=O)N3CCCC(C)C3)cc2)cc1 (centres undefined)	nt	16µM*	nt	16µM*
CCOc1ccc(CNC(=O)c2cnc3sc(N4CCC(C)CC4)nn3c2=O)cc1OC	-15%	?	3%	1%
CN(CCc1ccccc1)C(c1ccnc2ccccc12)c1nnnn1-c1ccc2c(c1)OCCO2 (centres undefined)	-1%	?	nt	16µM*
Cn1c(SC2CCCCC2=O)nnc1-c1ccccc1F (centres undefined)	nt	4%	-5%	-5%
CC(=O)c1cc(F)c(N2CCN(C(=O)C(C)(C)C)CC2)cc1C	0%	21µM*	7%	21µM*
COC(=O)CSc1nc(-c2cccs2)ccc1C#N	6.3µM*	10%	-5%	?
CC(=O)c1cccc(-c2ccnc3c2CC(C(=O)NCC2CC2)O3)c1 (centres undefined)	0%	23µM*	nt	?
CC(=O)OC(/C(O)=C(\C#N)c1nc2ccccc2[nH]1)c1ccccc1 (centres undefined)	-22%	?	4%	18µM*
COC(=O)Nc1nc(-c2ccccc2)c(C(=O)c2ccc(Cl)cc2)s1	0%	0.58µM*	4%	0.65µM*
O=C(Nc1cccnc1)c1cccc(S(=O)(=O)N2CCc3ccccc32)c1	nt	26µM*	-5%	?
SMILES	ClpP mod	DT40 TDP1 CPT	TDP1 block	TDP1 cell noCPT
COc1ccc(C2/C(=C(/O)c3ccc(Br)cc3)C(=O)C(=O)N2C)cc1 (centres undefined)	0%	15%	nt	-2%
COCCn1c(Cc2ccccc2)nnc1SCc1nc2ccccc2c(=O)[nH]1	-24%	?	1%	16µM*
O=c1[nH]c(O)c(/C=C2\C=Nc3ccccc32)[nH]1	-2%	7%	3%	16%
CC(=O)C1C(c2ccc(Cl)cc2)c2c(noc2C)CC1(C)O (centres undefined)	0%	4%	nt	9%
CC(C)(O)c1[nH]c2cc(C(F)(F)F)ccc2c1C(C)(C)O	-10%	?	nt	-30%
O=C(C1=COCCO1)N1CCN(c2nc3ccc([N+](=O)[O-])cc3s2)CC1	0%	9.2µM*	-6%	5.2µM*
COc1ccc(-n2nc3c(N4CCC(C(=O)NC5CCCCC5)CC4)nnc(C)c3c2C)cc1	-12%	13µM*!	-10%	15µM*!
COc1ccc(S(=O)(=O)Nc2ccc3c(c2)OCCO3)cc1OC	nt	12%	5%	-2%
Cc1cc(SCC(=O)c2ccc(O)c(O)c2)n2nc(C)c(-c3ccccc3)c2n1	0%	18µM*	nt	15µM*
COCOCCn1cc(CN2CCS(=O)(=O)N(Cc3ccc(-c4ccc(Cl)nc4)cc3)C(C(C)C)C2=O)nn1 (centres undefined)	-4%	7.3µM*	nt	-1%
O=C1CN(C(=O)c2ccc(S(=O)(=O)N3CCCCC3)cc2)C(c2ccc(F)cc2)c2cc(Br)ccc2N1 (centres undefined)	-3%	26µM*	6%	21µM*
Cc1cc(-c2cc(F)cc3c2OC(CNC(=O)[C@@H]2CCC(=O)N2)C3)ccc1F (some centres undefined)	nt	2%[9.04 µM]	nt	-17%
CN(Cc1ccccc1)S(=O)(=O)c1ccc(Cl)c(C(=O)O)c1	nt	-9%	0%	-21%
CCn1c2ccccc2c2cc(CN3CCN(S(C)(=O)=O)CC3)ccc21	-17%	15µM*	8%	16µM*
CNc1nc(-c2ccc3c(c2)CCN3C(=O)c2ccccc2F)c(C)s1	nt	?	6%	?
O=C(NCc1ccc(OC(F)(F)F)cc1)c1ccc2c(c1)S(=O)(=O)c1ccccc1C2=O	2%	23µM*	nt	15µM*
CC(=O)Nc1ccc(S(=O)(=O)Nc2cccc(S(=O)(=O)N(C)c3ccccc3)c2)cc1	0%	?	4%[0.505 µM]	?
Cc1cc(-c2ccc(C(C)C)c(S(=O)(=O)N3CCN(c4ccccc4)CC3)c2)on1	nt	2.6µM*	1%	2.1µM*
FC(F)Oc1ccc(-c2csc(NNC3=NCCCCC3)n2)cc1	nt	4.6µM*	10%	15µM*
COC(=O)CSc1ccc(-c2nc3ccc(C)cc3[nH]2)cn1	-18%	-28%	1%	?
O=C(Cc1ccc(-c2ccccc2)cc1)NCCS(=O)(=O)N1CCN(c2ccccc2F)CC1	0%	10µM*	-4%	15µM*
Cc1nn(CC(=O)NCCCN2CCCC2=O)c(C)c1[N+](=O)[O-]	0%	-18%	-1%	-12%

From PubChem BioAssay
